Screening results as filed in PubChem BioAssay.
GLP1R inv ag – qHTS of GLP-1 Receptor Inverse Agonists (Inhibition Mode); Potency, µM (top dose mostly 38.3 µM), without a hit: at the highest dose activity change, negative = inhibition, hits mostly inhibitors; hit rate 1.6% among 410,000; HEK293 GLP-1R CRE-luciferase, luminescence, 24 h; GLP-1R form is constitutively active; note: potency is the fitted concentration of half-maximal effect; % is set by controls: 0 for no effect and ±100 for the full control effect; nearly all actives have a fitted effect of over 55% in size
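Constitutively active GLP-1R drives a cAMP-responsive luciferase in stably transfected HEK293 cells; test compounds are added after overnight (12 h) attachment and left 24 hr, and signal loss in luminescence marks inhibition.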
DRD3 antagonist – qHTS of D3 Dopamine Receptor Antagonist: qHTS. D(3) dopamine receptor (Homo sapiens), P35462. max response, negative = inhibition, %. AID 652054, 2013. hit rate 2.5% among 360,000. D3R cells, DiscoveRx beta-arrestin luminescence, antagonist mode; hits give low values; in the data active = max response below about -50%; inconclusive = no clear call, values can overlap the other calls; note: % is set by controls: 0 for no effect and ±100 for the full control effect
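Cells expressing the human receptor were seeded at 1500 cells/well, incubated overnight at 37 degrees C in 5% CO2, then exposed to library compounds with dopamine controls for 90 minutes at 37 degrees C before luminescent detection.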
GLP-1R agonist – qHTS of GLP-1 Receptor Agonists; HEK293 GLP-1R CRE-luciferase, luminescence, 4-6 h; cells express a hypersensitive GLP-1R form; Glucagon-like peptide 1 receptor (Homo sapiens), P43220; hit rate 0.007% among 380,000; Potency, µM (highest dose often 45.6 µM), inactives show at the top dose activation, usual class: activators; note: potency is the fitted concentration of half-maximal effect; % of control where 0% means no effect
ClpP mod – qHTS Assay for Activators of ClpP | ATP-dependent Clp protease proteolytic subunit (Bacillus subtilis (strain 168)), P80244 | purified B. subtilis ClpP, FRET peptide cleavage, 20 min | Potency, µM (doses to about 57.5 µM), for inactives: at the top dose activity change, negative = active | hit rate 1.9% among 340,000 | AID 651965, 2013; active = well fitted falling curve with a large enough effect; inconclusive = small, poorly fitted or top-dose-only effect; inactive = no such curve, though single readings can be large or run the other way; note: potency is the fitted concentration of half-maximal effect; the source files actives as falling curves though it sought activators and does not explain the sign; nearly all actives have a fitted effect of over 65% in size
Target sequence (P80244 whole entry, looked up): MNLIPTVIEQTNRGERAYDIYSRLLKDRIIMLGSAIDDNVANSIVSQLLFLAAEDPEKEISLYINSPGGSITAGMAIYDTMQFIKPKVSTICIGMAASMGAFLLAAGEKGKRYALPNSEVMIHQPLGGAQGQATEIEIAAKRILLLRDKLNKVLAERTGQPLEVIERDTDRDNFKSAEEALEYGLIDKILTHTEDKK
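Purified B. subtilis ClpP, 10 microg/mL final in Tris/HCl pH8 with KCl, BSA, glycerol and Tween-20, cleaved an Abz/nitrotyrosine-quenched decapeptide. Fluorescence (ex 320, em 430) was read at 0 and 20 min at room temperature. Delta was normalized to 5.8 microM ADEP and DMSO/no-enzyme controls.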
HEK293 tox – qHTS of GLP-1 Receptor Inverse Agonists: Cytotox Screen; HEK293 cAMP-luciferase reporter cells, luminescence, 24 h; Potency, µM (titrated, usually from 38.3 µM), for inactives: at the top dose activity change, negative = inhibition, hits mostly inhibitors; hit rate 0.13% among 410,000; AID 624418, 2012;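 note: loss of luciferase light is scored as toxicity; potency is the fitted concentration of half-maximal effect; % is set by controls: 0 for no effect and ±100 for the full control effect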
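Luminescence readout: signal drop marks cytotoxicity. Plated cells grew 12 h at 37 °C, 5% CO2, received 23 nL compound for 24 h, then got luciferase reagent, read after 12 min at RT.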
DRD3 agonist – qHTS of D3 Dopamine Receptor Agonist: qHTS; D3R DiscoveRx beta-arrestin cells, luminescence, 90 min; max activation, %; hit rate 0.58% among 410,000; AID 652048, 2013; in the data active = max activation above about 30%; note: 0% is about no effect
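Agonist-mode cell screen: cells plated at 1500/well and incubated overnight at 37 °C, then exposed to library compounds for 90 min at 37 °C. Detection reagent was added for 30–60 min at room temperature, and luminescence was read.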
* hit, by the source's call. The list is not random: actives were taken first. Their share in the collection is about 5.7%. Unless noted, calls come from the whole dose curve; as a rule, active = well fitted curve in the direction sought with a large enough effect; inconclusive = small, poorly fitted or top-dose-only effect, or another doubt; inactive = no such curve, though single readings can be large; an effect the other way counts as inactive or inconclusive.

Cc1cc(C)nc(-n2nc(C)cc2NC(=O)COC(=O)CCC(=O)c2cccs2)n1 was read as GLP1R inv ag 46%, DRD3 antagonist -27, GLP-1R agonist 0%, ClpP mod 28µM*, HEK293 tox 2% and DRD3 agonist 11.
CC(OC(=O)c1ccccc1OCCOc1ccccc1)C(=O)Nc1ccc(Br)cc1 (stereo not given) was read as ClpP mod -4%.
Screening C=C[C@]1(C)C[C@@H](OC(=O)CO)[C@]2(C)[C@H](C)CC[C@]3(CCC(=O)[C@H]32)[C@@H](C)[C@@H]1O returned DRD3 agonist 6.
Screening CC(=O)N(Cc1ccc(F)cc1)C1=C(NCc2ccccc2)C(=O)c2ccccc2C1=O returned GLP1R inv ag 10µM*, DRD3 antagonist -19, GLP-1R agonist -12%, ClpP mod -4%, HEK293 tox inconclusive and DRD3 agonist -3.
`CC(C)c1ccc(/C=C/C(=O)NC(=S)NN2CCOCC2)cc1` gave GLP1R inv ag 42%, DRD3 antagonist -3, GLP-1R agonist -1%, ClpP mod 2%, HEK293 tox inconclusive and DRD3 agonist -4.
For c1ccc(CCN2CCN=C2Nc2ccccc2)cc1 the results were GLP1R inv ag 19%, DRD3 antagonist inconclusive, GLP-1R agonist -4%, ClpP mod 0%, HEK293 tox 4% and DRD3 agonist -28.
`CCOC(=O)c1sc(Nc2nc3c(F)cccc3s2)cc1C` gave GLP1R inv ag 29%, DRD3 antagonist 11, GLP-1R agonist 10%, ClpP mod 8.9µM*, HEK293 tox 38% and DRD3 agonist -2.
`NC(=S)N/N=C\c1ccccc1OCc1ccccc1` gave GLP1R inv ag 5.6µM*, DRD3 antagonist -54*, GLP-1R agonist -2%, ClpP mod -4%, HEK293 tox inconclusive and DRD3 agonist -5.
`Cc1c(C(=O)O)oc2c3c(ccc12)OCCO3` gave GLP1R inv ag 0%, DRD3 antagonist 49, GLP-1R agonist 0%, ClpP mod 18µM*, HEK293 tox 5% and DRD3 agonist 7.
`O=C(C#Cc1ccccc1)c1ccc([N+](=O)[O-])cc1` gave GLP1R inv ag -24%, DRD3 antagonist -72*, GLP-1R agonist 0%, ClpP mod 1%, HEK293 tox -13% and DRD3 agonist -18.
`O=c1[nH]c(CSc2nnc(Cc3ccccc3)o2)nc2ccccc12` gave GLP1R inv ag 8%, DRD3 antagonist -2, GLP-1R agonist -1%, HEK293 tox -2% and DRD3 agonist -19.
Screening C=C[C@@H]1c2cc(C)ccc2N(S(=O)(=O)c2ccc(C)cc2)[C@H](c2ccc(C(=O)OC)cc2)C1(C#N)C#N returned ClpP mod -3%.
For COc1ccc(-c2cc(=O)c3c(O)cc(O[C@H]4OC(COC5OC(C)C(O)C(O)[C@H]5O)C(O)C(O)C4O)cc3o2)cc1O (stereo not given in full) the results were GLP-1R agonist 3%.
CCCCC1OC23CCCCC2C(C#N)(C(=N)O3)C1(C#N)C#N (stereo not given) was read as GLP1R inv ag 8%, DRD3 antagonist -7, GLP-1R agonist -16%, ClpP mod inconclusive, HEK293 tox 104% and DRD3 agonist 3.
